Source: PubChem BioAssay AID1159580 (chemical genetic matrix, 2015)
Values joined by “and” are separate entries in the source; they are usually repeats but may differ in a detail not shown here. Equal values may be shown once. Among all 5,500 compounds or so, about 2,000 (36%) were called active. Not shown: some 18% with an inconclusive outcome. Rule as the data show it: active = normalized growth mostly below about 0.91 (no sharp cut-off); inconclusive = no clear call, values can overlap the other calls; inactive = mostly above about 0.92. The list shows a part of the results.

Test: chemical genetic growth profiling, strain panel (AID 1159580);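 also: tested at 20 µM; growth read once vehicle control cultures reached saturation at 30 °C; 1 = growth at the plate median or of vehicle wells; lower values mean less growth of the strain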
Conditions: S. cerevisiae deletion strains, growth OD

Measured: normalized growth

CCOP(=S)(OCC)Oc1ccc2c(C)c(Cl)c(=O)oc2c1
inactive: locus YAL013W, strain DEP1, stronger effect = lower value 0.987 | locus YAL021C, strain ccr4, stronger effect = lower value 0.997 | locus YAL026C, strain drs2, stronger effect = lower value 0.96 | locus YAL030W, strain snc1, stronger effect = lower value 0.976 | locus YBL061C, strain skt5, stronger effect = lower value 0.96 | locus YBR009C, strain hhf1, stronger effect = lower value 0.982 | locus YBR021W, strain FUR4, stronger effect = lower value 0.97 | locus YBR023C, strain chs3, stronger effect = lower value 0.944 | locus YBR171W, strain sec66, stronger effect = lower value 0.939 | locus YBR229C, strain ROT2, stronger effect = lower value 0.955 | locus YBR231C, strain swc5, stronger effect = lower value 0.979 | locus YBR279W, strain paf1, stronger effect = lower value 0.971 | locus YCL016C, strain dcc1, stronger effect = lower value 0.984 | locus YCL029C, strain bik1, stronger effect = lower value 0.984 | locus YCL061C, strain MRC1, stronger effect = lower value 0.96 | locus YCL069W, strain vba3, stronger effect = lower value 0.957 | locus YCR088W, strain abp1, stronger effect = lower value 0.964 | locus YDL005C, strain med2, stronger effect = lower value 0.959 | locus YDL035C, strain GPR1, stronger effect = lower value 0.978 | locus YDL040C, strain nat1, stronger effect = lower value 0.964 | locus YDL074C, strain BRE1, stronger effect = lower value 0.907 | locus YDL101C, strain DUN1, stronger effect = lower value 0.975 | locus YDL134C, strain PPH21, stronger effect = lower value 0.981 | locus YDL185W, strain tfp1, stronger effect = lower value 0.957 | locus YDL192W, strain arf1, stronger effect = lower value 0.975 | locus YDR001C, strain nth1, stronger effect = lower value 0.977 | locus YDR069C, strain doa4, stronger effect = lower value 0.938 | locus YDR101C, strain arx1, stronger effect = lower value 0.983 | locus YDR137W, strain rgp1, stronger effect = lower value 0.939 | locus YDR150W, strain NUM1, stronger effect = lower value 0.982 | locus YDR159W, strain sac3, stronger effect = lower value 0.901 | locus YDR162C, strain NBP2, stronger effect = lower value 0.92 | locus YDR195W, strain ref2 1.03 | locus YDR297W, strain sur2, stronger effect = lower value 0.988 | locus YDR318W, strain mcm21, stronger effect = lower value 0.976 | locus YDR334W, strain swr1, stronger effect = lower value 0.961 | locus YDR335W, strain msn5, stronger effect = lower value 0.975 | locus YDR388W, stronger effect = lower value 0.98 | locus YDR392W, strain spt3, stronger effect = lower value 0.836 | locus YDR502C, strain sam2, stronger effect = lower value 0.984 | locus YEL003W, strain gim4, stronger effect = lower value 0.953 | locus YEL037C, strain rad23, stronger effect = lower value 0.962 | locus YEL061C, strain CIN8 (second series), stronger effect = lower value 0.962 | locus YEL061C, strain CIN8, stronger effect = lower value 0.979 | locus YER015W, strain faa2, stronger effect = lower value 0.966 | locus YER016W, strain bim1, stronger effect = lower value 0.97 | locus YER110C, stronger effect = lower value 0.977 | locus YER111C, strain swi4, stronger effect = lower value 0.975 | locus YER155C, strain BEM2 (second series), stronger effect = lower value 0.959 | locus YER155C, strain BEM2, stronger effect = lower value 0.998 | locus YER167W, strain BCK2, stronger effect = lower value 0.99 | locus YFR010W, strain ubp6, stronger effect = lower value 0.942 | locus YGL078C, strain dbp3, stronger effect = lower value 0.984 | locus YGL086W, strain mad1, stronger effect = lower value 0.989 | locus YGL167C, strain pmr1, stronger effect = lower value 0.956 | locus YGL173C, strain kem1, stronger effect = lower value 0.956 | locus YGL227W, strain vid30, stronger effect = lower value 0.961 | locus YGL240W, strain doc1, stronger effect = lower value 0.933 | locus YGL248W, strain PDE1, stronger effect = lower value 0.957 | locus YGR078C, strain PAC10, stronger effect = lower value 0.973 | locus YGR135W, strain pre9, stronger effect = lower value 0.97 | locus YGR229C, strain SMI1, stronger effect = lower value 0.947 | locus YGR252W, strain gcn5, stronger effect = lower value 0.937 | locus YHR013C, strain ard1, stronger effect = lower value 0.968 | locus YHR027C, strain rpn1, stronger effect = lower value 1 | locus YHR030C, strain SLT2, stronger effect = lower value 0.986 and 1.02 | locus YHR079C, strain IRE1 (second series), stronger effect = lower value 0.988 | locus YHR079C, strain IRE1, stronger effect = lower value 1 | locus YHR094C, strain hxt1, stronger effect = lower value 0.985 | locus YHR129C, strain ARP1, stronger effect = lower value 0.983 | locus YHR142W, strain chs7, stronger effect = lower value 0.912 | locus YHR200W, strain rpn10, stronger effect = lower value 0.984 | locus YIL066C, strain RNR3, stronger effect = lower value 0.961 | locus YIL073C, strain SPO22, stronger effect = lower value 0.988 | locus YIL125W, strain kgd1, stronger effect = lower value 0.981 | locus YIR030C, strain dcg1, stronger effect = lower value 0.989 | locus YJL092W, strain hpr5, stronger effect = lower value 0.944 | locus YJL095W, strain BCK1 (second series), stronger effect = lower value 0.96 | locus YJL095W, strain BCK1, stronger effect = lower value 0.958 and 1.02 | locus YJL115W, strain asf1, stronger effect = lower value 0.962 | locus YJL129C, strain trk1, stronger effect = lower value 0.942 | locus YJL134W, strain LCB3, stronger effect = lower value 0.971 | locus YJL154C, strain vps35, stronger effect = lower value 0.985 | locus YJL164C, strain tpk1, stronger effect = lower value 0.974 | locus YJL166W, strain qcr8, stronger effect = lower value 0.935 | locus YJL168C, strain set2, stronger effect = lower value 0.986 | locus YJL187C, strain SWE1 (second series), stronger effect = lower value 0.981 | locus YJL187C, strain SWE1, stronger effect = lower value 0.964 | locus YJR043C, strain POL32, stronger effect = lower value 0.996 | locus YJR066W, strain TOR1, stronger effect = lower value 0.967
active: locus YCL011C, strain gbp2, stronger effect = lower value 0.906 | locus YGL253W, strain hxk2, stronger effect = lower value 0.903
